Test results published in PubChem BioAssay (NCI).
Compounds without any hit were thinned out: in the full panel of roughly 83,000, 20% have a hit.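 96-well plates, one dose, 48 hours. Percent growth reported; active if below 10.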 Active and inactive are the calls of the source.

Assays:
Test in all cases: NCI-60 one-dose screen, 48 h (100 = growth as untreated, 0 = no growth, -100 = all killed)
Details in all cases: 10 µM unless noted
[1] = tested on: NCI-H23 lung
[2] = tested on: NCI-H226 lung
[3] = tested on: NCI-H322M lung
[4] = tested on: HOP-62 NSCLC
[5] = tested on: NCI-H460 lung
[6] = tested on: HOP-92 NSCLC
[7] = tested on: NCI-H522 lung
[8] = tested on: A549/ATCC NSCLC
[9] = tested on: 786-0 renal
[10] = tested on: COLO 205 colon

SMILES	growth [1]	growth [2]	growth [3]	growth [4]	growth [5]	growth [6]	growth [7]	growth [8]	growth [9]	growth [10]
Cc1ccc(C(=O)/C(=C/c2ccc([N+](=O)[O-])cc2)S(=O)Cc2ccccc2)cc1 (configuration not stated)	13.6% (inactive)	47.1% (inactive)	81.6% (inactive)	47.9% (inactive)	22.1% (inactive)	36.9% (inactive)	-32% (active)	65.1% (inactive)	-49.5% (active)	-26.4% (active)
CN1CCN(C(=O)[C@@]2(C)CC[C@]3(C)CC[C@]4(C)C(=CC[C@@H]5[C@@]6(C)CC[C@H](OC(=O)c7cccnc7)C(C)(C)[C@@H]6CC[C@]54C)[C@@H]3C2)CC1	75.3% (inactive)	95.2% (inactive)	94.9% (inactive)	83.7% (inactive)	11.7% (inactive)	79.2% (inactive)	98.6% (inactive)	69.8% (inactive)	13% (inactive)	68.3% (inactive)
O=C1CCC23OC(c4ccccc4N12)C(O)C(O)C3O (configuration not stated)	102% (inactive)	107% (inactive)	98.6% (inactive)	104% (inactive)	112% (inactive)		81% (inactive)	94.5% (inactive)	98.8% (inactive)	124% (inactive)
Nc1n[nH]c2cccc(C#Cc3cccc(NC(=O)c4cc(N5CCOCC5)cc(C(F)(F)F)c4)c3)c12	45% (inactive)	43.9% (inactive)	55.2% (inactive)	48.2% (inactive)	47.3% (inactive)		53.2% (inactive)	69.5% (inactive)	57.7% (inactive)	18.2% (inactive)
COc1cccc(C(=O)OCCn2nc3c4c(cccc42)C(=O)c2ccccc2-3)c1O	44.2% (inactive)	79.9% (inactive)	53.8% (inactive)	39.5% (inactive)	28.2% (inactive)		24.8% (inactive)	67.4% (inactive)	72.3% (inactive)	107% (inactive)
CCO/C=N/S(=O)(=O)c1cc2c(cc1Cl)NC=NS2(=O)=O	103% (inactive)	98.7% (inactive)	111% (inactive)	93.9% (inactive)	106% (inactive)		99.4% (inactive)	89% (inactive)	100% (inactive)	108% (inactive)
O=C1CCc2ccccc2N1	99.4% (inactive)	104% (inactive)	87.9% (inactive)	102% (inactive)	110% (inactive)		101% (inactive)	101% (inactive)	101% (inactive)	97.1% (inactive)
COc1ccc([C@H]2[C@@H](F)C(=O)N2c2cc(OC)c(OC)c(OC)c2)cc1F	21.3% (inactive)	59% (inactive)	46.4% (inactive)	31.8% (inactive)	7.06% (active)		-8.46% (active)	15.3% (inactive)	22.9% (inactive)	-68% (active)
Nc1cc(N)nc(SCC(=O)O)n1	102% (inactive)	103% (inactive)	102% (inactive)	104% (inactive)	106% (inactive)		79.7% (inactive)	88% (inactive)	99.1% (inactive)	114% (inactive)
NS(=O)(=O)c1ccc(-n2nc(-c3ccccc3)ccc2=O)cc1	101% (inactive)	100% (inactive)	115% (inactive)	102% (inactive)	104% (inactive)		89.9% (inactive)	112% (inactive)	93.8% (inactive)	125% (inactive)
O=C(O)C(C(=O)O)c1cccc2ccccc12	99.9% (inactive)	102% (inactive)	101% (inactive)	92.7% (inactive)	104% (inactive)		88.9% (inactive)	94.4% (inactive)	95.4% (inactive)	110% (inactive)
CC1CCN(CCCCCOc2ccc3oc4ccccc4c(=O)c3c2)CC1	75.6% (inactive)	90.6% (inactive)	78.7% (inactive)	98.6% (inactive)	81.8% (inactive)		76.2% (inactive)	73.5% (inactive)	75.7% (inactive)	58.5% (inactive)
CN(C)c1ccc(-c2ccc3[nH]c(=O)nc(-c4ccc(F)cc4)c3c2)cn1	56.2% (inactive)	68.3% (inactive)	68.2% (inactive)	48.2% (inactive)	21.6% (inactive)		14.9% (inactive)	39.6% (inactive)	30.4% (inactive)	39.6% (inactive)
COc1ccc2nc(-c3ccc(OC)c(OC)c3)cc(-c3nnc(SCC(=O)Nc4ccc(C(C)=O)cc4)o3)c2c1	104% (inactive)	96.9% (inactive)	103% (inactive)	107% (inactive)	105% (inactive)		88.3% (inactive)	94% (inactive)	101% (inactive)	116% (inactive)
C[C@H](Oc1cc(-c2cnn(C3CCNCC3)c2)cnc1N)c1c(Cl)ccc(F)c1Cl	71.6% (inactive)	109% (inactive)	75.2% (inactive)	66.5% (inactive)	57.9% (inactive)		73.1% (inactive)	72% (inactive)	49.2% (inactive)	46.3% (inactive)
CCCCCCC/C=C/[C@H]1O[C@]23C(=O)C[C@@]4(C[C@@H](OC5OC(CO)C(O)C(O)C5O)C[C@@H]4[C@H]2C=C1C)OC3=O (some centres not stated)	40.8% (inactive)	65.2% (inactive)	56.2% (inactive)	17.3% (inactive)	49% (inactive)		-44.7% (active)	62.2% (inactive)	5.03% (active)	35.9% (inactive)
Cc1ccccc1NC(=O)c1sc2nc(C)c(C(C)O)cc2c1N (configuration not stated)	79% (inactive)	88.6% (inactive)	86% (inactive)	45.1% (inactive)	35.4% (inactive)		32.8% (inactive)	36.2% (inactive)	57% (inactive)	40.5% (inactive)
CN(C)[C@@H]1C(=O)C(C(N)=O)=C(O)[C@@]2(O)C(=O)C3=C(O)c4c(O)cc(CN5CCc6ccccc6C5)c(Cl)c4C[C@H]3C[C@@H]12	-73.8% (active)	-70.8% (active)	-87.2% (active)	-85.4% (active)	-68.7% (active)		-79.3% (active)	-85.4% (active)	-83.8% (active)	
O=C1C(=O)c2c(nc3ccc(Br)cn23)-c2ccccc21	-38.7% (active)	-92.6% (active)	-96.6% (active)	-96.5% (active)	-63.2% (active)		-72.6% (active)	-63.5% (active)	-96.9% (active)	-82.4% (active)
CC1=C(CCCOC(=O)NCCCl)C2=C(C)C3(CC3)[C@@](C)(O)C(=O)C2=C1	-0.524% (active)	70% (inactive)	41.1% (inactive)	-3.61% (active)	3.59% (active)		26.6% (inactive)	17.9% (inactive)	11.6% (inactive)	3.83% (active)
O=C(NCc1ccccc1)c1ccc2c(c1)NC(=O)[C@@H]1CCCN21	90.6% (inactive)	103% (inactive)	92.8% (inactive)	103% (inactive)	94.7% (inactive)		91.3% (inactive)	106% (inactive)	95.9% (inactive)	110% (inactive)
COc1ccc(/C=C(/C(=O)N2CCN(Cc3ccccc3)CC2)c2cc(OC)c(OC)c(OC)c2)cc1O	81% (inactive)	81.7% (inactive)	91.2% (inactive)	74.2% (inactive)	58.4% (inactive)	44.3% (inactive)	44.8% (inactive)	68% (inactive)	87.6% (inactive)	110% (inactive)
Nc1c(C(=O)Nc2ccccn2)sc2nc3c(cc12)CCCC3	69% (inactive)	82.8% (inactive)	78.7% (inactive)	45.3% (inactive)	25.3% (inactive)		29.2% (inactive)	46.4% (inactive)	48.7% (inactive)	49.5% (inactive)
CC(=O)[C@@H]1CC[C@]2(C(=O)O)CC[C@]3(C)[C@H](CC[C@@H]4[C@@]5(C)Cc6c([nH]c7ccccc67)C(C)(C)[C@@H]5CC[C@]43C)[C@@H]12	54.4% (inactive)	64% (inactive)	77.3% (inactive)	74.8% (inactive)	44.9% (inactive)		46.4% (inactive)	31.4% (inactive)	75.1% (inactive)	79.6% (inactive)
Cn1c2c(c3ccc(-c4ccn[nH]4)cc3c1=O)C(=O)c1ccccc1-2	25.3% (inactive)	0.642% (active)	87.3% (inactive)	17.2% (inactive)	1.75% (active)		48.8% (inactive)	8.44% (active)	12.3% (inactive)	
COCCOCCOCc1n(Cc2ccc3ccccc3c2)c2ccccc2[n+]1Cc1ccc2ccccc2c1	5.56% (active)	17.2% (inactive)	40.5% (inactive)	17.2% (inactive)	10.3% (inactive)		-16.6% (active)	33.1% (inactive)	23.6% (inactive)	
O=c1[nH]c(-c2cccc(F)c2)cc2cc(F)ccc12	45.9% (inactive)	96.3% (inactive)	59.1% (inactive)	31.9% (inactive)	13.9% (inactive)	70.7% (inactive)	11.3% (inactive)	25.6% (inactive)	44.2% (inactive)	-2.11% (active)
NC(=O)CN1C(=O)c2ccccc2C1=O	98.8% (inactive)	101% (inactive)	99.1% (inactive)	101% (inactive)	106% (inactive)		88.3% (inactive)	103% (inactive)	102% (inactive)	110% (inactive)
Nc1ccc(C2=NN(C(=O)c3cc(-c4ccc(Cl)cc4)nc4ccccc34)C(c3ccc(Cl)cc3)C2)cc1 (configuration not stated)	50% (inactive)	60.1% (inactive)	45.2% (inactive)	28.8% (inactive)	17.2% (inactive)		15.4% (inactive)	43.8% (inactive)	25.6% (inactive)	22.6% (inactive)
